M1 antag = human M1 muscarinic receptor antagonists, primary screen, CHO-K1 cells, Fluo-8 calcium fluorescence, 1536-well | Muscarinic acetylcholine receptor M1 (Homo sapiens), P11229 | 360,000 tested, 1.3% active | inhibition, % at 3 µM | CHO-K1 hM1, ACh EC80 antagonist | AID 588852, 2011;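 active = percent inhibition above its own plate's cutoff, namely the mean of that plate's compound wells plus 3 SD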;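 also: peak over basal fluorescence ratio during 140 s after agonist addition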
Target sequence (P11229 whole entry, looked up): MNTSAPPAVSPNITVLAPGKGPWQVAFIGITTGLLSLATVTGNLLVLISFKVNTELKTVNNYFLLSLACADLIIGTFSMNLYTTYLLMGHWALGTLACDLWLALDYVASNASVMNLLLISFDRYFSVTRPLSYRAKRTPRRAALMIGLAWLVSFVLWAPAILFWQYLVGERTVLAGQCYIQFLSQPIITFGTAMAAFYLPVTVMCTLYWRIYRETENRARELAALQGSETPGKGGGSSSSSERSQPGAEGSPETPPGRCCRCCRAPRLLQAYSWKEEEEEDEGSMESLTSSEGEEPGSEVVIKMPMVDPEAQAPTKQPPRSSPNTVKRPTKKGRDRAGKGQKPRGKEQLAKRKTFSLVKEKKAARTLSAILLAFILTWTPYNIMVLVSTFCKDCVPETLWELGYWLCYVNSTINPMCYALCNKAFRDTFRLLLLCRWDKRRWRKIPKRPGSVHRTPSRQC
CHO-K1 Ca PAM = nonselective calcium activators in parental CHO-K1 cells, primary screen, counter-screen for M1 PAM project, cell-based, Fluo-8 calcium fluorescence, full deck, 1536-well. AID 602247, 2012. ATP EC20; 0% at ATP EC20, 100% at ATP max. activation, % at 3 µM. 360,000 tested, 0.02% active;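 active = activation above the run cutoff, the mean activation of all test compounds plus 3 SD, cut at about 40% in these data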;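 also: peak over basal fluorescence ratio in a 140 s read after ATP addition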
M1 ag = human M1 muscarinic receptor agonists, primary screen, Fluo-8 calcium fluorescence, CHO-K1 cells, HTS; Muscarinic acetylcholine receptor M1 (Homo sapiens), P11229; CHO-K1 hM1, agonist mode; 0% DMSO, 100% acetylcholine EC100; activation, % at 3 µM; 360,000 tested, 0.33% active; AID 588814, 2011;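 active = activation above the run's mean compound activation plus 3 SD, cut at about 16% in these data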;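 also: peak over basal fluorescence ratio within a 140 s kinetic read after compound addition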
CHO-K1 Ca antag = counter-screen for M1 antagonists: effect in parental CHO-K1 cells | 360,000 tested, 0.6% active | inhibition, % at 3 µM | ATP-induced calcium, Fluo-8 fluorescence;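 active = inhibition above a per-plate cutoff, the plate's mean sample inhibition plus 3 SD, cut at about 24% in these data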
M1 ag parental = counter-screen for M1 agonists: effect in parental CHO-K1 cells; Fluo-8 calcium fluorescence; scaled to maximal ATP response, vehicle zero; activation, % at 3 µM; 360,000 tested, 0.48% active; in the data active = activation above about 15%;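 also: untransfected CHO-K1 host cells lacking M1 receptor as counterscreen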
M1 PAM = human M1 muscarinic receptor positive allosteric modulators, primary screen, CHO-K1 cells, Fluo-8 calcium fluorescence, 1536-well; AID 588819, 2011; Muscarinic acetylcholine receptor M1 (Homo sapiens), P11229; CHO-K1 hM1, ACh EC20; 0% = ACh EC20, 100% = maximal ACh; activation, % at 3 µM; 360,000 tested, 0.088% active; in the data active = activation above about 19%, passing the limit was not always enough
Of the large screens only hits and unclear results are named; the others gave an inactive call. Rows were chosen to be rich in hits. Some 2.4% of all compounds tested hit in one or more screens of this group.

OC(COC(c1ccc(F)cc1)c1ccc(F)cc1)CN1CCCC(C(F)(F)F)C1 (centres undefined)	none
O=C(NC(=S)Nc1ccc(S(=O)(=O)Nc2nccs2)cc1)C1CC1	none
Cc1ccc(NC(=O)CSc2n[nH]c(-c3cccnc3)n2)cc1Cl	none
CCN(CC)S(=O)(=O)c1cc(NC(=O)C2CCN(c3ncnc4sc(C)c(C)c34)CC2)ccc1Cl	M1 antag 36
CCn1c(SCC(=O)NCc2ccc(F)cc2)nc2c(c1=O)SC(C)C2 (centres undefined)	none
CC(C)(C#CC(O)(c1ccccc1)c1ccccc1)N1CCCC1	M1 antag 99
COc1cccc(-c2ccc(NC(=O)C3CCCN(CCCn4nc(C)cc4C)C3)cc2)c1 (centres undefined)	M1 antag 49
C[C@H](CO)N1C[C@H](C)[C@@H](CN(C)Cc2ccc(O)cc2)OCc2cnnn2CCCC1=O	none
c1cc2c(cc1Nc1nc(-c3ccc4c(c3)OCO4)cs1)OCCO2	CHO-K1 Ca antag 26
Cc1onc(-c2ccccc2)c1C(=O)NC(=S)NNC(=O)c1ccccc1O	M1 ag 74.2, M1 ag parental 77.0
Cc1ccc(OC(=O)c2ccc(Br)o2)cc1	M1 ag 30.5, M1 ag parental 27.3
CC(C)(C)NC(=O)NC(=O)CSc1nnc(-c2ccccc2F)n1N	CHO-K1 Ca antag 33.3
Cn1c(CN2CCCC(C(=O)c3ccc4c(c3)OCO4)C2)nc2ccccc21 (centres undefined)	none
COc1ccc(C(=O)C2CCCN(Cc3cccc4c3OCO4)C2)cc1OC (centres undefined)	M1 antag 29
C=CCN(CC=C)CCCOc1ccccc1C(=O)OC	none
Cc1c(C(=O)N2CCc3ccccc3C2)oc2ccccc12	none
COc1cc(F)ccc1-c1cc(C(=O)NCc2ccc(C(F)(F)F)cc2)[nH]n1	none
COc1cccc(S(=O)(=O)NCc2ccc(C(=O)Nc3ccc(Cl)c(Cl)c3)cc2)c1	none
Cc1ccc(OC(F)F)c(NC(=O)Nc2cccc(C(F)(F)F)c2)c1	M1 antag 27.7
O=C(NCc1ccco1)Nc1ccc([N+](=O)[O-])cc1	none
CSc1ccc(S(=O)(=O)NCCCOC(C)C)cc1	none
CCOC(=O)c1[nH]cnc1C(=O)N1CCC(C)CC1	none
OC1c2cc(Br)ccc2N=C2CCCN21 (centres undefined)	none
Cc1ccc(C)c(SCC(=O)N(C)C2CCS(=O)(=O)C2)c1 (centres undefined)	none
Cc1cc(NC(c2cccnc2)c2ccc3cccnc3c2O)no1 (centres undefined)	none
CCOc1ccc(OCc2ccc(C(=O)N3N=C(C(F)F)CC3(O)C(F)F)o2)cc1 (centres undefined)	none
CCCN1CCN(CCCNC(=O)c2ccc3c(Cl)c4c(nc3c2)CCCC4)CC1	M1 antag 34
O=C(NCCO)c1ccc2nc(-c3ccco3)c(-c3ccco3)nc2c1	none
N=c1c2c(ncn1CCN1CCOCC1)Oc1cc(O)ccc1C2c1ccccc1 (centres undefined)	M1 antag 30
C#CCN(C[C@H]1[C@H](OC(=O)NCc2ccccc2)[C@H](OC(=O)NCc2ccccc2)C[C@@H](C(=O)OC)[C@H]1C(=O)OC)S(=O)(=O)c1ccc(C)cc1	CHO-K1 Ca antag 38
Cc1cc(-c2ccc(C)c(S(=O)(=O)NCC3CCN(Cc4cccc(F)c4)CC3)c2)on1	none
Cc1nn(C)cc1S(=O)(=O)NCc1ccccc1Cl	none
COc1ccccc1C(=O)NC(=O)COC(=O)c1cc[n+]([O-])cc1	none
CN1CCC(OC(=O)COc2ccc(Br)cc2)CC1	M1 antag 30.6
O=C(Nc1ccccc1C(F)(F)F)N1CCN(C(c2ccccc2)c2ccccc2)CC1	M1 antag 44
O=C(COC(=O)c1cccc(Cl)c1)NCCN1C(=O)CSC1=O	none
C/C(=N\O)C(=O)NCc1ccncc1	CHO-K1 Ca antag 25
O=C(COC(=O)c1ccccc1)c1ccc(S(=O)(=O)N2CCCCC2)cc1	none
CCOC(=O)C1CCN(S(=O)(=O)c2ccc3[nH]c4c(c3c2)CCCC4)CC1	M1 ag parental 16.0
Cc1cc(C)n(C(C)CC(=O)N2CCc3ccccc32)n1 (centres undefined)	M1 antag 33
CCCCC(C(=O)O)C(C)CC(=O)Nc1nccs1 (centres undefined)	none
CCOC(=O)N1CCN(Cc2c(O)ccc3ccccc23)CC1	M1 ag parental 16
CC(=O)Nc1ccc(S(=O)(=O)Nc2cccc3[nH]ncc23)cc1	CHO-K1 Ca antag 31
CC(C)Cn1cnc2c1c(=O)n(CC(=O)NC(=O)NC(C)(C)C)c(=O)n2Cc1ccccc1	none
COC(=O)C(Cc1ccccc1)NC(=O)CNC(=O)c1ccccc1OC (centres undefined)	none
COc1ccc(NS(=O)(=O)c2ccc(C(=O)N3CCN(c4ccc(F)cc4)CC3)cc2)cc1	M1 ag parental 16.3
CC(C)c1ccc(NC(=O)C[n+]2ccn(C3=C([O-])c4ccccc4C3=O)c2)cc1	M1 ag parental 17.9
O=C(CSCC(=O)N1CCCCC1)Nc1nc(-c2ccc(Cl)s2)cs1	M1 antag 31.1
O=C(c1[nH]ncc1-c1ccccc1)C1CO1 (centres undefined)	M1 ag parental 19
CCOc1ccc(C(C)NC(=O)C2CCC2)cc1 (centres undefined)	CHO-K1 Ca antag 24
COC(=O)c1ccc(OCC(=O)c2ccccc2)cc1	none
O=S(=O)(Nc1ccc(S(=O)(=O)N2CCCC2)cc1)c1ccc(F)cc1	none
COc1ccc(S(=O)(=O)N2CCC[C@H]2C(=O)N2CCC[C@H]2C(=O)NCc2ccncc2)cc1C	none (no result: M1 antag, M1 ag, M1 PAM)
CN(C)CC/C=C1\c2ccccc2Sc2ccc(Cl)cc21	M1 antag 100
COc1cc(OC)cc(C(=O)NCC(=O)OCc2cc(=O)oc3cc(OC)ccc23)c1	M1 ag parental 18
CC1(c2ccc(OC(F)F)cc2)NC(=O)N(CC(=O)c2ccc3c(c2)OCO3)C1=O (centres undefined)	M1 ag 43, M1 ag parental 36
CCC(=O)c1ccc(OC(=O)c2ccc(Br)o2)cc1	M1 ag 80.6, M1 ag parental 43.1
Cc1ccc2c(c1)nnn2C1CCN(CC(=O)N(c2ccccc2)c2ccccc2)CC1	M1 antag 34
C[C@H]1CN([C@@H](C)CO)C(=O)CCCn2cc(nn2)CO[C@@H]1CN(C)C(=O)Nc1ccc(N2CCCCC2)cc1	none
